# Measured values: PubChem BioAssay AID372 (MTDP, 2006)
# Among all 100,000 compounds or so, about 770 (0.77%) were called active. Only a selection was taken, and actives are over-represented in it overall. Values without a mark were called inactive. Rule as the data show it: active = inhibition above about 50%; inactive = the rest.
# Target: Gag-Pol polyprotein (Human immunodeficiency virus type 1 group M subtype B (isolate HXB2)) (UniProt P04585)
# Test: RNase H inhibition, HIV 1 Gag Pol polyprotein, FRET biochemical assay, screening (AID 372)
# Conditions: HIV-1 RT RNase H, FRET RNA/DNA substrate fluorescence; at 10 µM; hits give high values
row,Compound,inhibition
1,CCN1CCN(CC(O)COc2ccc(C(C)(C)C)cc2)CC1 (stereo unspecified),0%
2,O=C1C2C3C=CC(CC3)C2C(=O)N1/N=C/c1ccc(I)o1 (stereo unspecified),3%
3,COc1ccc(-n2cccc2/C=C2/SC(=O)N(C)C2=O)cc1,53% (active)
4,Cc1ccc2nc(-c3ccc(NC(=O)/C=C/c4ccc(Cl)cc4)cc3)oc2c1,48%
5,CCC(=S)/C=C1\Sc2ccc(OC)cc2N1CCCS(=O)(=O)O,11%
6,O=[N+]([O-])c1ccc(NC(=S)Nc2ccccc2)c(O)c1,2%
7,COC(=O)C1=C(C(=O)OC)SC(=C2C(=S)C(C)(C)Nc3ccc(C(c4ccccc4)(c4ccccc4)c4ccccc4)cc32)S1,53% (active)
8,COc1cccc(N2C(=O)/C(=C/c3ccc(O)c(OC)c3)SC2=S)c1,22%
9,Cc1ccc(-c2n[nH]c(=S)n2N=Cc2ccc(-c3ccccc3)cc2)cc1,56% (active)
10,COC(=O)c1ccc(NC(=O)Cc2ccc(OC)cc2)cc1,1%
11,COc1cc(C=O)ccc1OCCCOc1cc(C)c(Cl)cc1C,21%
12,COc1cc(/C=C/c2nc3ccccc3c(=O)n2-c2cccc([N+](=O)[O-])c2)ccc1O,61% (active)
13,CC(C)(O)C#CCN1CCOCC1,0%
14,CCOc1ccc(NC(=S)NC(=O)/C=C/c2ccc(OC)c(OC)c2)c([N+](=O)[O-])c1,2%
15,O=C(COc1ccc2ccccc2c1)Nc1ccccc1C(=O)Nc1ccccc1,54% (active)
16,C=CCn1c(=O)c(C(=O)NCCCO)c(O)c2ccccc21,11%
17,O=C(COc1ccccc1Cl)Nc1cccc(S(=O)(=O)c2cccc(NC(=O)COc3ccccc3Cl)c2)c1,54% (active)
18,CCOc1cc(C(=O)Nc2ccc(-c3nc4ccc(C)cc4o3)cc2)cc(OCC)c1OCC,10%

row,Compound,inhibition
1,CC1=C(C(=O)OCc2ccccc2)C(c2ccccc2Br)C2=C(CC(c3ccccc3)CC2=O)N1 (stereo unspecified),32%
2,CCOc1cc(/C=N/n2cnnc2)cc(Cl)c1OCCOc1cc(C)ccc1C(C)C,10%
3,O=C(NN1C(=O)c2ccc(C(=O)c3ccc4c(c3)C(=O)N(NC(=O)c3ccncc3)C4=O)cc2C1=O)c1ccncc1,0%
4,COc1ccc(-n2sc3c(c2=S)-c2ccc(OC)cc2NC3(C)C)cc1,15%
5,COC(=O)CCc1cc(C(C)(C)C)c(O)c(C(C)(C)C)c1,0%
6,Cc1cc(C)cc(OCC(=O)Nc2cc(-c3nc4cc(C)cc(C)c4o3)ccc2C)c1,14%
7,Cc1cc(C)c2c(=O)[nH]c(SCC(=O)c3ccc(Br)cc3)nc2n1,20%
8,N#C/C(=C\c1ccccc1[N+](=O)[O-])C(N)=O,0%
9,O=C(N/N=C/c1ccc([N+](=O)[O-])cc1)c1ccccn1,7%
10,CCOC(=O)CC1(c2ccccc2)SC(NC(C)=O)=NN1C(C)=O (stereo unspecified),0%
11,COc1ccc(S(=O)(=O)N(CCc2ccccc2)CC(=O)NCC2CCCO2)cc1 (stereo unspecified),2%
12,CCCCOC(=O)c1ccc(NC(=O)COc2ccccc2Br)cc1,15%
13,S=C(Nc1ccccc1)N1CCN(C(=S)Nc2ccccc2)CC1,9%
14,Cc1ccc(N2C(=O)/C(=C/c3ccc(F)cc3)SC2=S)cc1C,6%
15,CCOc1ccccc1NC(=O)CCN1C(=O)/C(=C/c2ccc(C)cc2)SC1=S,56% (active)
16,CCC(C(=O)Nc1nc(-c2ccccc2)c(C)s1)c1ccccc1 (stereo unspecified),10%
17,COc1cccc(C(=O)NC(=S)Nc2ccc3oc(-c4ccccc4Cl)nc3c2)c1,12%
18,O=C1NC(=S)S/C1=C\c1ccc(N2CCCC2)cc1,54% (active)
